Structures are written as SMILES. Some structures have more than one record in an assay (separate samples or runs), and their calls can disagree. The source made the active and inactive calls. The calls were made as follows: active = hit-call score of the fitted dose curve at least 0.9, where 1 is the maximum; inactive = score below 0.9.

The test in a line: CCTE_Mundy_HCI_Cortical_Synap_Neur_Matur_NeuriteCount: CCTE's Synaptogenesis and Neurite Maturation Assay in rat cortical cells for Neurite Count, Mundy Lab (AID 2284222). The method, then:
CCTE_Mundy_HCI_Cortical_Synap&Neurite_Matur is a multiplexed, cell-based-readout assay that uses rat primary cortical cells with measurements taken at 288.33 hours after chemical dosing in a microplate: 96-well plate.CCTE_Mundy_HCI_Cortical_Synap_Neur_Matur_NeuriteCount is one of eight components of the CCTE_Mundy_HCI_Cortical_Synap&Neurite_Matur assay. It measures synaptogenesis and neurite maturation related to number of neurites using High Content Imaging of fluorescently labelled markers.[…] Using a type of morphology reporter, loss -of-signal activity can be used to understand developmental effects.
Cells are plated onto 96 well plates and allowed 2 hr for attachment to the substrate. At days in vitro (DIV) 5, Cytosine Arabinoside (AraC) is added to arrest glial cell growth. Chemicals are dosed and a media change is performed at DIV 7 of differentiation and is continued through DIV 12 when the experiment is terminated. Cells are fixed with […] and Hoechst Dye. Cells are stained using Millipore Mouse anti-MAP2MAB3418 (1:800) and Millipore Rabbit anti-Synaptophysinsc-1750 (1:250) primary antibodies and Alexa Fluor-488 goat anti-mouse and AlexaFluor-546 goat anti-rabbit secondary antibodies to label neuronal cell nuclei, synapses and neurites. A Cellomics ArrayScan VTi HCS Reader is used for automated image acquisition and analysis of neurite outgrowth.
In the case of `O=S(=O)(O)C(F)(F)C(F)(F)C(F)(F)C(F)(F)C(F)(F)C(F)(F)C(F)(F)C(F)(F)F`, the result was inactive.
The term AC50 denotes the concentration giving half of the maximal activity seen. For `CNC(=O)CSP(=S)(OC)OC`, the AC50 was 50 µM (active) and the outcome was inactive.
The matching figures for `CC1(C)C(C=C(Cl)Cl)C1C(=O)OC(C#N)c1ccc(F)c(Oc2ccccc2)c1` (stereo not given): 73.6 µM (active) and “inactive”.
Consider `CC[C@H](C)[C@H]1O[C@]2(C=C[C@@H]1C)C[C@@H]1C[C@@H](C/C=C(\C)[C@@H](O[C@H]3C[C@H](OC)[C@@H](O[C@H]4C[C@H](OC)[C@@H](O)[C@H](C)O4)[C@H](C)O3)[C@@H](C)/C=C/C=C3\CO[C@@H]4[C@H](O)C(C)=C[C@@H](C(=O)O1)[C@]34O)O2` (tested in a mixture with another compound), for which the AC50 was 1.59 µM (active).
For `O=S1OCC2C(CO1)C1(Cl)C(Cl)=C(Cl)C2(Cl)C1(Cl)Cl` (stereo not given), the molecule was classed as inactive.
Same read-out and setting: then `COP(=S)(OC)Oc1ccc([N+](=O)[O-])cc1`, with “inactive”.
`CC1(c2ccc(Oc3ccccc3)cc2)OC(=O)N(Nc2ccccc2)C1=O` (stereo not given): the AC50 is 59 µM (active).
`O=C(O)COc1ccc(Cl)cc1Cl`: the molecule was called inactive.
In the case of `O=C(O)C(F)(F)C(F)(F)C(F)(F)C(F)(F)C(F)(F)C(F)(F)C(F)(F)F`, the call was inactive.
In the case of `CCC(C)(C)C(=O)OC1=C(c2ccc(Cl)cc2Cl)C(=O)OC12CCCCC2`, the call was inactive.
The same measure, in the same setting: then `CC(C)N(C(=O)COc1nnc(C(F)(F)F)s1)c1ccc(F)cc1`, with “inactive”; and `COP(=O)(OC)OC=C(Cl)Cl`, with “inactive”.
On the same count and under the same terms, next, `O=[N+]([O-])/N=C1\NCCN1Cc1ccc(Cl)nc1`: “inactive”.
